Max response and Potency data for 15 compounds are collected here from PubChem BioAssay AID652283 (National Center for Advancing Translational Sciences (NCATS), 2013).

Results filed as inconclusive are left out. A number with no mark means an inactive call. Active and inactive are the calls of the source. The call rests on the fitted dose curve; in most records, active means well fitted inhibition curve with a large enough effect; inconclusive means small, poorly fitted or top-dose-only effect; inactive means no such curve, though single readings can be large or run the other way.

A short description of this test: qHTS Assay for Lipid Storage Modulators: COS7 Assay against Probe and Analogs. The conditions noted are these: COS7 lipid droplet area, BODIPY imaging, 18 h. The source says: Storing lipids as a reservoir for energy or the anabolism of elementary metabolites is a common feature of probably all cells and is conserved from bacteria to humans. The universal cellular lipid storage organelle is the so-called lipid storage droplet (LD). Although ubiquitous, LDs share a simple structure composed of a hydrophobic core that harbors the storage lipids, which is shielded by a droplet-specific phospholipid monolayer to which proteins are attached. The current model of LD biogenesis involves an incorporation of the lipid core into the membrane leaflets of the endoplasmic reticulum (ER) followed by a subsequent budding-like maturation of a LD, which ultimately pinches off. Once released, LD volume can increase by localized lipogenesis or fusion of existing droplets. Storage lipids are re-mobilized enzymatically by lipase activity. Lipase regulation in the adipocyte is heavily studied and involves multiple components including catecholamine signaling, the LD-associated proteins Perilipin and comparative gene identification-58 (CGI-58) and at least two lipases named hormone sensitive lipase (HSL) and adipocyte triglyceride lipase (ATGL). LD regulation outside of the adipocyte is poorly understood and only few components are known. However, there is an urgent need to learn more about ectopic fat depots as mislocalized storage of lipids, for example in the liver or muscle, is an eminent health problem associated with insulin resistance or the metabolic syndrome. We developed a laser-scanning cytometer assay to enable 1,536-well screening and combined the results of the small molecules screen with an RNAi database based on lipid storage. In this assay we tested analogs of the probe against a mammalian cell line (COS7), to see if these small molecules could disrupt lipid storage. NIH Molecular Libraries Probe Production Centers Network [MLPCN] NIH Chemical Genomics Center [NCGC] MLPCN Grant: MH085686 Assay Submitter (PI): Mathias Beller, Max-Planck-Institut fur Biophysikalische Chemie
COS7 cells were obtained from ATCC (CRL-1651), 5500 cells/well were dispensed into Corning 96 well imaging plate (catalog # 3340), and cultured in 100 uL of 1:1 DMEM medium (PAA) contain 10% fetal bovine serum (FBS) for 24 hours at 37 degrees C, 95% humidity, and 5% CO2. The medium was exchanged for compound treatment. Compound treatment occurred in 150 microL serum reduced medium (5% FBS) and 0.2% DMSO in presence of 400 microM oleic acid for 17-18 h. Cells were then fixed (3.7 % formaldehyde in PBS, 5 min), permeabilized (0.1% Triton X100, 5 min) and washed three times with PBS. Lipid droplets (1:2000 BODIPY 493/503) and nuclei (1:1000 Hoechst 33342) were stained for 1h. Imaging was performed in a Zeiss Axiovert automatic microscope. Number of lipid droplet accumulated in […] cells were analyzed using visual examination of the microscopic images and additional quantification by image segmentation using Cell Profiler.
Consider `CCOc1ccc(CCNC(=O)c2cc3ncccc3n2Cc2cccc(C)c2)cc1OCC`, for which the max response was 6.92%.

For the compound `CCOc1ccc(CCNC(=O)c2cc3ccccc3n2Cc2cccc(C)c2)cc1OCC`, the Potency is 0.264 µM (active).

`CCOc1ccc(CCNC(=O)c2cc3ccncc3n2Cc2cccc(C)c2)cc1OCC`: the max response is -1.73%.

Turning to `CCOc1ccc(CCNC(=O)c2cc3ccccc3n2CCN2CCOCC2)cc1OCC`, the Potency was 5.26 µM (active).

Consider `CCOc1ccc(CCNC(=O)c2cc3ncccc3n2Cc2cccc(C)n2)cc1OCC`, for which the max response was -5.54%.

On to `CCOc1ccc(CCNC(=O)c2cc3ccccc3n2Cc2ccccn2)cc1OCC`, for which the Potency is 1.66 µM (active).

As to `CCOc1ccc(CCNC(=O)c2ccc(C(=O)c3ccccc3)cc2)cc1OCC`, the max response is -5.7%.

Consider `CCOc1ccc(CCNC(=O)c2cc3cnccc3n2Cc2cccc(C)n2)cc1OCC`, for which the max response is -1.53%.

Turning to `CCOC(=O)C1CCN(C(=O)C2(NC(=O)Nc3ccccc3Cl)CCCC2)CC1`, the Potency was 5.87 µM (active).

For `CCOc1ccc(CCNC(=O)c2ccccc2)cc1OCC`, the max response was -7.94%.

On to `CCOc1ccc(CCNC(=O)c2cc3cnccc3n2Cc2cccc(C)c2)cc1OCC`, for which the max response is -13.8%.

With `CCOc1ccc(CCNC(=O)c2cc3ccncc3n2Cc2cccc(C)n2)cc1OCC`, the max response was -22.2%.

Take `CCOc1ccc(CCNC(=O)c2cc3cccnc3n2Cc2cccc(C)c2)cc1OCC`: the max response is 0%.

Take `CCOc1ccc(CCNC(=O)c2cc3sccc3n2Cc2ccc(F)cc2F)cc1OCC`: the Potency was 1.18 µM (active).

With `CCOc1ccc(CCNC(=O)c2cc3ccccc3n2Cc2cccc(C)n2)cc1OCC`, the Potency was 0.59 µM (active).
